# An excerpt weighted towards active compounds, which were near 18% of everything screened.
# TGFb SMAD3 inh: qHTS for Inhibitors of TGF-b. 1.2% of 410,000 active. HepG2 CAGA-GFP TGF-b/SMAD3 reporter, GFP fluorescence, 18 h; TGF-beta stimulated, 500 pg/mL final. Potency, µM (doses to about 46.1 µM), for inactives: at the top dose activity, negative = inhibition, actives largely listed as inhibitors; also: potency is read from the fitted curve at half-maximal effect; % is scaled to controls: 0 for no effect and ±100 for the full control effect; nearly all actives have a fitted effect of over 65% in size
#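 GFP signal (ex488/em500-530) from TGF-beta-stimulated HEPG2 CAGA-GFP cells, 500 pg/mL final, 18 h at 37 degrees C in DMEM plus 1% FBS, normalized to unstimulated and DMSO-stimulated controls.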
# DT40 TDP1 CPT: qHTS for Inhibitors of human tyrosyl-DNA phosphodiesterase 1 (TDP1): qHTS in cells in presence of CPT. chicken DT40 Tdp1-/-;hTDP1 cells + 20 nM CPT, ATP luminescence, 48 h. Potency, µM (doses to about 46.2 µM), for the others: top-dose activity change, negative = growth inhibition, usual class: inhibitors. 12% of 420,000 active; also: potency is read from the fitted curve at half-maximal effect; % is scaled to controls: 0 for no effect and ±100 for the full control effect; nearly all actives have a fitted effect of over 55% in size
#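 Chicken DT40 Tdp1-/- cells complemented with human TDP1, 400 cells/well, exposed to compounds plus 20 nM camptothecin for at least 48 h at 37 C; viability read as ATP content by CellTiter-Glo luminescence.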
# HepG2 viability: qHTS for Inhibitors of TGF-b: Cytotox Counterscreen; HepG2 CAGA-GFP viability, ATP luminescence, 18 h; Potency, µM (series often up to 46.1 µM), for the others: top-dose activity change, negative = cytotoxicity, hits mostly cytotoxic; 0.76% of 410,000 active; also: potency is read from the fitted curve at half-maximal effect
#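 CellTiter-Glo luminescence gave cytotoxicity after 18 hours at 37 degrees C. The cells were HepG2 CAGA-GFP in 1% FBS DMEM, stimulated with 500 pg/mL TGF-beta after compound addition. %Activity was normalised to no-cell wells (complete cell-killing) and DMSO (no toxicity), and curves were fitted and classified.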
# TDP1 block: qHTS Assay for Inhibitors of Tyrosyl-DNA Phosphodiesterase (TDP1) | recombinant TDP1, AlphaScreen DNA substrate cleavage | Potency, µM (doses to about 130 µM), for the others: at the highest dose activity change, negative = inhibition, usual class: inhibitors | 0.28% of 350,000 active; also: potency is read from the fitted curve at half-maximal effect; % is scaled to controls: 0 for no effect and ±100 for the full control effect; nearly all actives have a fitted effect of over 40% in size
# Target sequence (Q9NUW8 whole entry, looked up): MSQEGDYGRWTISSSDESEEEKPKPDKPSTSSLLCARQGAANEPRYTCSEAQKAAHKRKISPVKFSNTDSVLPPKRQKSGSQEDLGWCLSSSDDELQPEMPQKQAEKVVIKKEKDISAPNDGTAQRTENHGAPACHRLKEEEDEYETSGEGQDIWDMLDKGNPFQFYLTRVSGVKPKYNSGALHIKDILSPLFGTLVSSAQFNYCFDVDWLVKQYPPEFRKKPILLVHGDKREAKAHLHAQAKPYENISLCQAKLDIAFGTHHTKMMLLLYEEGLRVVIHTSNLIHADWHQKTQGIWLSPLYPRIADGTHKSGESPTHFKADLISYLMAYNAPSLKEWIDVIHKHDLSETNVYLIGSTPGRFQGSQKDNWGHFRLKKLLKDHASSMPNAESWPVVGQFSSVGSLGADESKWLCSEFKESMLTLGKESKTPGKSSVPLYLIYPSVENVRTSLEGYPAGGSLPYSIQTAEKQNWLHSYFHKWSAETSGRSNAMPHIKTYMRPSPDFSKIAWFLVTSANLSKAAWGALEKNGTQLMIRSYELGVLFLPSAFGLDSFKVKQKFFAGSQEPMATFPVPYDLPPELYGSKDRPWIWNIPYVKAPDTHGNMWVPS
#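 Enzyme-compound mixtures sat 15 min at room temperature, followed by a 5 min reaction with 15 nM final substrate and 10 min with AlphaScreen beads. Recombinant human Tdp1 was used at 1 nM final.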
# IL1B secr inh: qHTS for Inhibitors of Inflammasome Signaling: IL-1-beta AlphaLISA Primary Screen; AID 743279, 2014; THP-1 LPS/ATP IL-1B secretion, AlphaLISA, 16 h; stronger effect = lower value; activity change, % at 57.5 µM; 4.7% of 360,000 active; in the data active = activity change below about -50%; inconclusive = mostly about -30% to -49%; also: % is scaled to controls: 0 for no effect and ±100 for the full control effect
#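 THP-1 cells pretreated 1 hr with compounds (up to 57.5 uM final), then stimulated with LPS (250 ng/mL final) plus ATP (1.25 mM final); secreted IL-1B measured by AlphaLISA after 16 hr, decreased signal indicating inhibition.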
# DT40 TDP1 no CPT: qHTS for Inhibitors of human tyrosyl-DNA phosphodiesterase 1 (TDP1): qHTS in cells in absence of CPT | Potency, µM (doses to about 46.2 µM), without a hit: at the top dose activity change, negative = growth inhibition, hits mostly inhibitors | 15% of 420,000 active | DT40 Tdp1-/- hTDP1 cells, no CPT, ATP luminescence, 48 h; also: potency is read from the fitted curve at half-maximal effect; % is scaled to controls: 0 for no effect and ±100 for the full control effect; nearly all actives have a fitted effect of over 55% in size
#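 A cellular qHTS used chicken DT40 cells lacking endogenous Tdp1 but carrying stably transfected human TDP1. Compounds were applied without camptothecin, and cell growth kinetics were judged by ATP-dependent luminescence after ≥48 hr.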
# * = called active by the depositor; ? = inconclusive; / = no result shown; [ ] = remark or other dose. Unless noted, calls follow the shape of the dose curve; as a rule, active = well fitted curve in the direction sought with a large enough effect; inconclusive = small, poorly fitted or top-dose-only effect, or another doubt; inactive = no such curve, though single readings can be large; an effect the other way counts as inactive or inconclusive.
SMILES,TGFb SMAD3 inh,DT40 TDP1 CPT,HepG2 viability,TDP1 block,IL1B secr inh,DT40 TDP1 no CPT
O=c1[nH]c(C2CCN(S(=O)(=O)c3ccccc3C(F)(F)F)CC2)nc2c1nnn2Cc1ccccc1,?,?,-19%,/,-51*,?
CC1(Cc2ccccc2C#N)C(=O)Nc2ccc(OC(F)(F)F)cc21 (stereo unspecified),-16%,-29%,-24%,/,-22,-28%
COc1ccccc1CNS(=O)(=O)c1ccc2[nH]c3c(c2c1)CCCCC3,11µM*,10µM*,-57%,8%,/,7.3µM*
COC(=O)c1cc(NC(=O)c2cc(-c3ccccc3Cl)oc2C(F)(F)F)ccc1N1CCOCC1,-6%,?,28%,4%,?,21µM*
Cc1ccc(C(=O)COC(=O)c2cc(-c3cccs3)nc3ccccc23)cc1,-18%,?,-4%,/,/,18µM*
CCOc1ccc(CCN2C(=O)C(=O)N([C@@H](Cc3ccccc3)CN3CCC[C@H]3CN3C(=O)C(=O)NC[C@@H]3CC(C)C)C[C@@H]2Cc2ccc(O)cc2)cc1,/,-91%,/,/,-53*,?
CCN1CCc2c(sc(-n3cccc3)c2C(C)NC(=O)Nc2ccc(C(=O)OC)cc2)C1 (stereo unspecified),10µM*,18µM*,-30%,7%,/,18µM*
Brc1ccccc1-c1nnc2sc(Cc3ccccc3)nn12,-5%,-26%,-15%,5%,-56*,-10%
CC1=Nc2cc(C(=O)NCC3CCCO3)ccc2Sc2ccc(C)cc21 (stereo unspecified),?,0.58µM*,-2%,2%,6,0.92µM*
COc1ccc(NC(=O)c2ccco2)cc1NC(=O)COc1ccc(C)cc1C,-14%,?,-30%,2%,/,?
CN1CCN(C2=Cc3ccccc3Sc3cc(F)ccc32)CC1,-20%,?,-68%,10%[56.1 µM],?,22µM*
Cc1nc(SCC(=O)c2ccc(F)c(F)c2)[nH]c(=O)c1Oc1ccc(F)cc1,-1%,5%,5%,-5%,/,-24%
C=C(C)C1Cc2nc(N)nc(C)c2C1 (stereo unspecified),25%,-14%,-27%,-2%,25,-14%
Cc1cc(C(=O)NCc2nc(-c3cccc(NC(=O)c4cc(C)oc4C)c3)oc2C)nc(C)n1,/,-15%[9.04 µM],/,/,/,21µM*
CCCCNC(=O)[C@@](CC)(ONc1ccccc1C(F)(F)F)c1cccc2ccccc12,?,15µM*,-14%,2%,?,?
COc1ccc(C2CC(=O)c3c(C)nc(N4CCN(C=O)CC4)nc3C2)c(OC)c1 (stereo unspecified),-11%,/,-8%,6%,/,/
Cc1ccc(NC(=O)c2ccccc2N2C(=O)C3C4C=CC(C5CC45)C3C2=O)cc1C (stereo unspecified),9%,21µM*,1%,3%,-13,?
O=C(Nc1cccc(S(=O)(=O)NC2=NCCC2)c1)c1ccc(=O)[nH]c1,-6%,-7%,-18%,1%,-29,18%
Cc1ccc(-c2cc(NC=O)c3ncc(-c4cccc(C(=O)N(C)C)c4)n3c2)cc1,2%,?,-5%,/,-14,?
O=C(Nc1ccc(F)cc1)C(CCc1ccccc1)N1CCN(c2cccc(C(F)(F)F)n2)CC1 (stereo unspecified),/,18µM*,/,/,0,?
CCCCn1c(N)c(N(CCOC)C(=O)c2nn(CC)c(=O)c3ccccc23)c(=O)[nH]c1=O,19%,-30%,-9%,/,4,-1%
Cc1cc(C)c2c(CC(=O)Nc3nnc(C(C)C)s3)coc2c1,?,?,-66%,7%,/,?
CC1CCCC(NC(=O)c2ccc3c(=O)n(CC4CCCO4)c(=O)[nH]c3c2)C1C (stereo unspecified),-1%,?,-11%,3%,-25,18µM*
CCC1CN(C(=O)N2CCC(C(=O)NCc3ccc(OC)cc3OC)CC2)c2ccccc2O1 (stereo unspecified),5%,?,5%,3%,-16,-28%
Cc1cc(C)c(NC(=O)CN(C)C(=O)CCN2C(=O)C3CCCCC3C2=O)c(C)c1 (stereo unspecified),-17%,-13%,-18%,/,19,-12%
SMILES,TGFb SMAD3 inh,DT40 TDP1 CPT,HepG2 viability,TDP1 block,IL1B secr inh,DT40 TDP1 no CPT
O=C(NCc1ccc(Cl)cc1)c1ccc(COCC(F)(F)F)o1,-15%,-12%,2%,7%,-1,?
NC(COCc1ccccc1)c1csc(Nc2ccc(C(=O)c3ccccc3)cc2)n1 (stereo unspecified),?,15µM*,-91%,/,-66*,?
COc1ccc(N2CCN(S(=O)(=O)c3ccc4c(c3)C(C(C)C)C(=O)N4)CC2)cc1 (stereo unspecified),?,18µM*,-53%,6%,/,8.2µM*
COc1cc(CC(=O)N(C)CC(=O)Nc2ccc(Cl)c(C(F)(F)F)c2)cc(OC)c1OC,10%,?,-4%,9%,8,?
O=C1CCC(C(=O)N2CCCC2)CN1Cc1cccc(C(F)(F)F)c1 (stereo unspecified),-28%,14%,2%,3%[56.1 µM],11,-27%
O=C(Nc1ccccc1)c1ccc(-c2ccccc2C(F)(F)F)o1,?,?,-28%,-14%,-1,21µM*
CC(=O)Nc1oc(-c2cccc3ccccc23)nc1C#N,-19%,/,-22%,3%,/,/
COc1ccc(C(=O)OC(COc2ccccc2)Cn2ccnc2)cc1 (stereo unspecified),-7%,-12%,-25%,6%,-90*,?
CCN(C(=O)Cn1cnc2onc(-c3ccc(F)cc3)c2c1=O)c1ccc(OC)cc1,?,18µM*,-29%,4%,/,12µM*
CON(C)C(=O)CC(CNC(=O)OC(C)(C)C)c1ccc(Cl)cc1 (stereo unspecified),-16%,?,-12%,1%,4,15µM*
O=C(Cn1c(=O)[nH]c2sc3c(c2c1=O)CCCC3)NCC1CCCO1 (stereo unspecified),3%,2%,-1%,0%,14,0%
COc1ccc(CNC(=O)C2CC(c3cc(C(F)(F)F)cc(C(F)(F)F)c3)=NO2)cc1 (stereo unspecified),-16%,3.3µM*,8%,2%,63,4.6µM*
Cc1ccc(S(=O)(=O)CCC(=O)OCC(=O)c2cc(C)ccc2C)cc1,1%,-8%,-3%,/,11,8%
Cc1ccn2c(-c3n[nH]c(=S)n3C)c(C)nc2c1,-7%,4%,3%,0%,18,4%

# Bioassay records (PubChem BioAssay)
